Pf growth 96h = Primary qHTS for delayed death inhibitors of the malarial parasite plastid, 96 hour incubation; P. falciparum luciferase reporter growth, 96 h; Potency, µM (series often up to 28.7 µM), most hits filed as inhibitors; actives 6.9% (n = 320,000); AID 504834, 2011
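Luminescence readout: decreased luciferase signal marks inhibited growth of reporter-expressing P. falciparum in infected red cells (2% hematocrit, 0.05% parasitemia final), exposed to compound two generations (96 h, 37 C, 5% CO2).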
Cycloheximide cs = Cycloheximide Counterscreen for Small Molecule Inhibitors of Shiga Toxin; cell reporter, cycloheximide protein synthesis inhibition counterscreen; max response, %; actives 12% (n = 300,000); AID 2314, 2010; in the data active = max response mostly above about 13%, no sharp cut-off; inactive = mostly below about 14%; note: read at 38.3 µM for the half of the compounds with a filed dose
Shiga toxin inh = A qHTS for Small Molecule Inhibitors of Shiga Toxin. actives 9.2% (n = 290,000). Vero cells, Shiga toxin protein synthesis inhibition reporter. inhibition, % at 38.7 µM. AID 2315, 2010; in the data active = inhibition mostly above about 28%, no sharp cut-off; inactive = mostly below about 43%
Pf growth 48h = Primary qHTS for delayed death inhibitors of the malarial parasite plastid, 48 hour incubation | P. falciparum luciferase growth in erythrocytes, 48 h | Potency, µM (doses to about 28.7 µM), most hits filed as inhibitors | actives 5.9% (n = 310,000) | AID 504832, 2011
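Luminescence readout; reporter = integrated firefly luciferase in P. falciparum. RBC culture at 2% hematocrit, 0.1% parasitemia final, 37 C/5% CO2; decreased signal taken as growth inhibition.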
Each line names hits and unclear results; the compound was inactive in the other large screens; ! = repeats disagree. The list is not random: actives were taken first. Their share in the collection is about 21%. Unless noted, calls come from the whole dose curve; as a rule, active = well fitted inhibition curve with a large enough effect; inconclusive = small, poorly fitted or top-dose-only effect, or another doubt; inactive = no such curve, though single readings can be large or run the other way.

COc1ccc(NC(=O)c2cc(-c3ccco3)on2)cc1	Pf growth 96h inconclusive, Cycloheximide cs 61, Shiga toxin inh 89
c1ccc2sc(NC3=NCN(C4CCCCCC4)CN3)nc2c1	Pf growth 96h inconclusive, Pf growth 48h inconclusive
CCC1(c2ccc(F)cc2)NC(=O)N(CC(=O)N2CC(=O)Nc3ccccc32)C1=O (configuration not stated)	Pf growth 48h inconclusive (no result: Cycloheximide cs, Shiga toxin inh)
Cc1c(C(=O)O)sc2nc(/C=C/c3ccccc3OC(F)F)[nH]c(=O)c12	Pf growth 96h 13.1µM
c1ccc2oc(NC3=NCN(C4CCCCC4)CN3)nc2c1	Cycloheximide cs 20
CCOC(=O)c1cnc2ccc(OCC)cc2c1NCc1ccccc1OC	Pf growth 48h 12µM
Cc1nc(/C(N)=N/OC(=O)c2ccc(Cl)cc2)c(C(F)(F)F)o1	Cycloheximide cs 46, Shiga toxin inh 46
CCOC(=O)c1c(C)oc2c1c(C=NCCO)c(O)c1ccccc12	Pf growth 96h 13.1µM, Cycloheximide cs 28.1, Pf growth 48h inconclusive
CCOc1ccc(S(=O)(=O)N2CCOCC2)cc1NC(=O)CN1C(=O)NC2(CCCCC2)C1=O	none (no result: Cycloheximide cs, Shiga toxin inh)
CCC(c1nnc(SCc2nc3ccccc3s2)n1Cc1ccccc1)N(C)C (configuration not stated)	Cycloheximide cs 31.5, Shiga toxin inh 56.2 (no result: Pf growth 96h, Pf growth 48h)
O=C(/C=C/c1ccccc1Cl)NNC(=O)c1ccncc1	none (no result: Cycloheximide cs, Shiga toxin inh)
CCCc1nnc(NC(=O)CCC(=O)Nc2ccc(Br)cc2)s1	none
NC(=O)C1CCN(c2oc(-c3ccc(F)cc3)nc2S(=O)(=O)c2ccccc2)CC1	Pf growth 96h inconclusive, Pf growth 48h 10.4µM (no result: Cycloheximide cs, Shiga toxin inh)
CCOC(=O)C1(Cc2ccccc2Cl)CCN(S(C)(=O)=O)CC1	Pf growth 96h inconclusive
O=S1(=O)N(CCN2CC=C(c3c[nH]c4cc(F)ccc34)CC2)c2cccc3c2N1CCC3	Pf growth 96h 0.928µM, Pf growth 48h 1.17µM (no result: Cycloheximide cs, Shiga toxin inh)
COc1ccccc1-c1ccc(=O)n(CC(=O)NCc2ccco2)n1	Pf growth 96h inconclusive
O=C(NNc1nc2c(F)cccc2s1)c1ccccc1	Pf growth 48h inconclusive
O=C(COc1ccc(S(=O)(=O)N2CCOCC2)cc1Cl)NC1CC1	none
O=C(NCc1ccccn1)C1CCN(C(=O)c2cc3sccc3n2Cc2ccc(F)cc2)CC1	Pf growth 96h inconclusive
Cc1ccc(-c2nc(N3CCN(C)CC3)c3ccccc3n2)cc1	Cycloheximide cs 11.9, Pf growth 48h inconclusive
COc1ccc(N=CC2=C(O)c3ccccc3C2=O)c(OC)c1	Pf growth 96h inconclusive, Cycloheximide cs 26
N#C/C(=C\c1cccc(O)c1)c1nc2ccccc2o1	Cycloheximide cs 59, Shiga toxin inh 85
COc1ccccc1NC(=O)Nc1ccc(C)cn1	Pf growth 96h inconclusive
Cc1nn(C)c(=O)n1-c1ccc(Oc2ccccc2)cc1	Cycloheximide cs 11
COc1cccc(NC(=O)CSc2nnc(NC(=O)c3ccco3)s2)c1	none
CC(C)=CC(=O)OCc1cc([N+](=O)[O-])cc2c1OCOC2	Cycloheximide cs 65, Shiga toxin inh 88
Cc1cccc(NC(=O)C2C3C=CC(O3)C2C(=O)O)c1C (configuration not stated)	Pf growth 96h inconclusive
O=C(Nc1cccc(C(F)(F)F)c1)C12CC3CC(CC(C3)C1)C2	Pf growth 48h 13.1µM
CCc1ccc(-n2ccc(=O)c(C(=O)O)n2)cc1	none
O=C(N/N=C/c1cc(Br)cc(Br)c1O)c1cccc(N2CCCC2=O)c1	Pf growth 96h 10.4µM
CCN(CC)C(=O)CSc1nnc(-c2cc3ccccc3cc2O)n1CC	Pf growth 48h 8.28µM
COc1ccc(Cl)cc1NC(=O)CCc1ccccc1	none (no result: Pf growth 96h)
O=C(c1ccco1)c1cn(CC(=O)N2CCCCC2)c2ccccc12	Pf growth 96h 1.7µM
CCOC(=O)c1ccc(S(=O)(=O)N2CCN(c3ccccn3)CC2)cc1	none
CC(C)OC(=O)CC12CN(C)CC(CC(=O)OC(C)C)(CN(C)C1)C2=O	Pf growth 96h inconclusive, Cycloheximide cs 35
O=C(CNc1n[nH]c(=O)[nH]c1=O)N/N=C/C=C/c1ccccc1	none
CCn1c(SCc2cccc(F)c2)nc2c(c1=O)SCC2	Pf growth 48h inconclusive
O=S(=O)(c1ccc2c(c1)OCCO2)N1CCN(S(=O)(=O)c2ccc3nc(Cl)c(Cl)nc3c2)CC1	Cycloheximide cs 27 (no result: Pf growth 96h, Pf growth 48h)
C=CCN(C(=O)c1csnn1)C(C(=O)NCc1ccc(F)cc1)c1ccccc1 (configuration not stated)	none
Nc1nc(Cl)cc(Nc2ccccc2Cl)n1	Cycloheximide cs 11.7
Cc1cc(C)c2cc(C#N)c(SCC(=O)Nc3cc(C)on3)nc2c1	none
O=C(c1cc(COc2ccccc2)on1)N1CCCC(CN2CCOCC2)C1 (configuration not stated)	Cycloheximide cs 26, Shiga toxin inh 31
CNc1nnc(SCC(=O)c2cc(C)n(C3CC3)c2C)s1	none (no result: Cycloheximide cs, Shiga toxin inh)
COc1ccc(N(CC(=O)NCc2ccncc2)S(=O)(=O)c2ccc(C)c([N+](=O)[O-])c2)cc1	Pf growth 48h 1.85µM
O=c1cc(CSc2ccc([N+](=O)[O-])cc2)nc2sccn12	Pf growth 96h inconclusive, Shiga toxin inh 68.2
CC(=O)Nc1ccc2nc(SCC(=O)NCCOc3ccccc3)sc2c1	none
Nc1c(C(=O)N2CCOCC2)sc2nc3c(cc12)CCCC3	Cycloheximide cs 18
CCc1nnc(NC(=O)NCN2C(=O)C3C4C=CC(C4)C3C2=O)s1 (configuration not stated)	Pf growth 96h inconclusive
COc1ccc(CCn2c(N3CCN(C)CC3)nc3c2c(=O)[nH]c(=O)n3C)cc1	none (no result: Pf growth 48h)
C/C(=N/NC(=O)c1ccc(C)s1)c1ccncc1	Pf growth 96h inconclusive, Cycloheximide cs 30, Shiga toxin inh 60
CCN1CCN(S(=O)(=O)c2ccc(Oc3ccccc3OC)cc2)CC1	Pf growth 96h inconclusive
CC12CCC(=O)N1C(C(=O)NNC(=O)COc1ccccc1F)CS2 (configuration not stated)	none (no result: Cycloheximide cs, Shiga toxin inh)
S=c1cnc2ccccc2[nH]1	Cycloheximide cs 30.0
O=C(NNc1ccccc1Br)C(O)(c1cccc(C(F)(F)F)c1)c1cccc(C(F)(F)F)c1	Pf growth 96h 2.3µM, Pf growth 48h 2.6µM
COc1ccc(OC)c(N=Cc2c(O)n(Cc3ccccc3)c(=S)[nH]c2=O)c1	none
CCOc1cc(CNc2ccccc2)cc(Br)c1OCC(=O)NC(C)(C)C	Pf growth 96h 9.28µM, Pf growth 48h inconclusive
CCCN(CC1CC1)C(=O)COC(=O)c1[nH]c(C)c(C(=O)OCC)c1C	Pf growth 96h 12µM (no result: Pf growth 48h)

Screening results: PubChem BioAssay, National Center for Advancing Translational Sciences (NCATS)
